# Reference: ChEMBL document CHEMBL1157539, “Thousands of chemical starting points for antimalarial lead identification” (Nature, 2010)
# Where “and” joins values, the source holds several entries; their conditions need not be identical. Equal entries are not always repeated.
# What was measured:
# Type in all cases: functional
# Plasmodium falciparum [1] = assay: GSK_TCMDC: Inhibition of Plasmodium falciparum 3D7 in whole red blood cells, using parasite LDH activity as an index of growth. Test compounds present at 2uM
# Plasmodium falciparum [2] = assay: GSK_TCMDC: Inhibition of Plasmodium falciparum Dd2 in whole red blood cells, using parasite LDH activity as an index of growth. Test compounds present at 2uM
# HepG2 = assay: GSK_TCMDC: Percent inhibition of human HepG2 cell line. Test compounds present at 10uM.
Compound,Inhibition (Plasmodium falciparum [1]),Inhibition (Plasmodium falciparum [2]),Inhibition (HepG2)
O=C(O)C(F)(F)F.OC1(CNCc2ccccc2)CCN(CCc2c[nH]c3ccc(F)cc23)CC1,100%,4%,39%
COC(=O)c1ccc(CC(C)NCC(O)c2cccc(Cl)c2Cl)cc1.Cl (stereo not drawn),98%,98%,0%
Cc1[nH]c2cc(Cl)ccc2c1C1=CCN(CCN2CCOc3c(Br)cccc3C2=O)CC1.Cl,90%,58%,1%
COC(=O)c1ccc(CC(C)NCC(O)c2cccc(C(F)(F)F)c2)cc1C (stereo not drawn),93%,74%,6%
Cc1[nH]c2cc(Cl)ccc2c1C1=CCN(CCCCC2(C)C(=O)Nc3c(F)cccc32)CC1 (stereo not drawn),90%,74%,14%
CN(C(=O)OCc1ccccc1)C1CCC(CCN2CCC3(CC2)C(=O)NCN3c2cccc(C(F)(F)F)c2)(c2ccccc2)CC1 (stereo not drawn),80%,72%,19%
O=C(/C=C/c1ccc(Cl)c(Cl)c1)NCCCCCN1C2CCC1CC(c1c[nH]c3ccc(O)cc13)C2 (stereo not drawn),100% and 91%,0% and 20%,9% and 26%
CC[C@H]1CN2CC[C@@H]1C[C@H]2[C@H](O)c1cc(N2CCC(CO)CC2)nc2ccc(OC)cc12,99%,99%,4%
COc1ccc2[nH]cc(C3=CCN(CC4CC4C(=O)c4ccccc4)CC3)c2n1 (stereo not drawn),95%,93%,22%
N#Cc1ccc(N(CC(=O)NCCc2ccc(F)cc2)CC2CC2)c2ccccc12.O=C(O)C(F)(F)F,91%,23%,28%
COc1ccc2[nH]cc(C3CC4CCC(C3)N4CCC3CCN(C(=O)/C=C/c4ccc(Cl)c(Cl)c4)CC3)c2c1 (stereo not drawn),100%,80%,38%
CS(=O)(=O)Nc1ccc2[nH]cc(C3CCN(CC4CCN(C(=O)/C=C/c5ccc(Cl)c(Cl)c5)CC4)CC3)c2c1,100%,92%,27%
CCCCCOc1ccc(CC(C)NCC(O)c2cccc(Cl)c2)cc1 (stereo not drawn),100%,99%,0%
Cc1ccc(C)c(C=CC(=O)NC2CCC(CN3CCC(c4c[nH]c5ccccc45)CC3)CC2)c1 (stereo not drawn),100%,55% and 80%,46% and 38%
C#CCN1CCC2=C(C1)c1c(O)cc(C(C)C(C)CCc3ccc(F)cc3)cc1OC2(C)C (stereo not drawn),100%,99%,10%
COC(=O)c1ccc(CC(C)NCC(O)c2cccc(Oc3cccc(C(F)(F)F)c3)c2)cc1.Cl (stereo not drawn),91%,73%,19%
CC[C@H]1CN2CC[C@@H]1C[C@H]2[C@H](O)c1cc(-c2cccnc2)nc2ccc(OC)cc12.Cl,99%,99%,20%
CCOC(C(=O)OCC1CCCN1C(C)C)(c1ccccc1)c1ccccc1 (stereo not drawn),98%,2%,0%
CC1(CCCCN2CC=C(c3c[nH]c4ccccc34)CC2)C(=O)Nc2ccccc21 (stereo not drawn),94%,90%,3%
Fc1ccc(N(c2nc(-c3cc(F)cc(C(F)(F)F)c3)cs2)C2CCNCC2)cc1.O=C(O)C(F)(F)F,95%,10%,35%
COCCNCc1ccc(-c2cccc(CN(C(=O)CCC3CCCC3)C3CCN(Cc4ccccc4)CC3)c2)cc1.O=C(O)C(F)(F)F,91%,86%,50%
CC(C)(C)c1cc(/C=C/C(=O)NC2CCC(CN3CCC(c4c[nH]c5ccccc45)CC3)CC2)cc(C(C)(C)C)c1O (stereo not drawn),100%,100%,98% and 99%
COCCNCc1cccc(-c2ccc(CN(C(=O)Nc3ccccc3)C3CCN(Cc4ccccc4)CC3)cc2)c1.O=C(O)C(F)(F)F,100%,45%,25%
C[C@@H]1C[C@@H]([C@H](O)CC2CC(=O)NC(=O)C2)C(=O)[C@@H](C)C1 [CYCLOHEXIMIDE],96%,87%,46%
CCCCCCCn1c(=O)c(C(=O)Nc2c(C)cccc2C)c(O)c2ccccc21,90%,42%,6%
COc1cccc(C(=O)C2CC2CN2CC=C(c3c[nH]c4ccc(OC)nc34)CC2)c1 (stereo not drawn),94%,89%,8%
